High-throughput results: PubChem, National Center for Advancing Translational Sciences (NCATS)
ATXN2 expr inh: Primary qHTS for Inhibitors of ATXN expression; Potency, µM (titrated, usually from 57 µM), actives largely listed as inhibitors; HEK-293 ATXN2-luciferase reporter, luminescence, 24 h; actives 0.72% (n = 360,000); note: nearly all actives have a fitted effect of over 55% in size
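ATXN2-luciferase reporter cells (luciferase flanked by upstream and downstream ATXN2 gene portions) were treated 24 h at 37 °C with compounds at up to 57 uM. SteadyGlo luminescence gave expression; GF-AFC fluorescence gave viability.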
ATXN viability: Viability Counterscreen for Primary qHTS for Inhibitors of ATXN expression; S2 cells (HEK-293 line with an ATXN2-luciferase reporter) viability, CellTiter-Fluor protease fluorescence, 24 h; Potency, µM (doses to about 56.7 µM), usual class: cytotoxic; actives 0.49% (n = 400,000); note: nearly all actives have a fitted effect of over 40% in size
HT1080 IDH1KD tx: qHTS for induction of synthetic lethality in tumor cells producing 2HG: qHTS for the HT-1080-IDH1KD cell line; actives 2% (n = 360,000); AID 686971, 2013; Potency, µM (doses to about 46.1 µM), hits mostly cytotoxic; HT-1080 IDH1 knockdown viability, ATP luminescence, 48 h
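Assay cells: HT-1080 with IDH1 knockdown, 750 per well, RPMI/5% FBS. Exposure: 48 h at 37 °C following 2 h pre-incubation. Read: CellTiter-Glo luminescence; fitted concentration-response, curve class assigned.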
HepG2 viability: qHTS for Inhibitors of TGF-b: Cytotox Counterscreen; HepG2 CAGA-GFP viability, ATP luminescence, 18 h; AID 588856, 2011; actives 0.76% (n = 410,000); Potency, µM (titrated, usually from 46.1 µM), hits mostly cytotoxic
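HepG2 CAGA-GFP cells (1000/well, DMEM with 1% FBS) received compound, then TGF-beta at 500 pg/mL final, and were incubated 18 hours at 37 degrees C. Viability was read by CellTiter-Glo luminescence. Media-only wells were set as complete cell-killing and DMSO as no toxicity.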
TGFb inhibitor: qHTS for Inhibitors of TGF-b | HepG2 CAGA-GFP TGF-b/SMAD3 reporter, GFP fluorescence, 18 h; TGF-beta stimulated, 500 pg/mL final | Potency, µM (titrated, usually from 46.1 µM), usual class: inhibitors | actives 1.2% (n = 410,000) | AID 588855, 2011; note: nearly all actives have a fitted effect of over 65% in size
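Per well, imaged GFP fluorescence of HEPG2 CAGA-GFP cells gives the signal; cells get compound, then TGF-beta (500 pg/mL final), 18 h at 37 degrees C; %Activity versus -TGF-beta and +DMSO controls.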
HT1080-NT tox: qHTS for induction of synthetic lethality in tumor cells producing 2HG: qHTS for the HT-1080-NT fibrosarcoma cell line; HT-1080-NT fibrosarcoma viability, CellTiter-Glo ATP luminescence, 48 h; Potency, µM (highest dose often 46.1 µM), most hits filed as cytotoxic; actives 1.6% (n = 360,000);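 note: NT is the 2HG producing partner of a matched IDH1 knockdown line; nearly all actives have a fitted effect of over 55% in size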
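Compounds were tested in concentration-response format on HT-1080-NT cells for 48 hours at 37 degrees C. Cell viability came from CellTiter-Glo luminescence; curves were classified by r2, response magnitude and activity.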
Hits are given with their value; i = inactive; ? = inconclusive; nt = no result given; ! = not confirmed by another sample; [ ] = another dose, or the depositor's remark. Most compounds without a hit are left out; they make up all but 3.8% or so of the library. Calls come from the whole dose curve; as a rule, active = well fitted curve in the direction sought with a large enough effect; inconclusive = small, poorly fitted or top-dose-only effect, or another doubt; inactive = no such curve, though single readings can be large; an effect the other way counts as inactive or inconclusive.

SMILES	ATXN2 expr inh	ATXN viability	HT1080 IDH1KD tx	HepG2 viability	TGFb inhibitor	HT1080-NT tox
CCCCCc1ccc(OCCCC[n+]2ccccc2)c(CCCCC)c1	14.1µM	?	8.2µM	i	?	23.1µM
NC(=O)Cc1ncc(C(F)(F)F)cc1Cl	i	i	i	i	i	i
CC1CCN(c2c(NCc3ccc(C(=O)N4CCc5ccccc54)cc3)c(=O)c2=O)CC1	i	?	4.1µM	i	?	5.2µM
O=C(NCc1ccccc1)C(c1ccccc1F)n1c(=O)c(-c2ccco2)nc2ccccc21 (configuration not stated)	nt	nt	i	nt	nt	i
Cc1ccc(NS(=O)(=O)c2ccc(Cl)c(NC(=S)NC(=O)C3CCCCC3)c2)cc1Cl	?	?	?	11.2µM	?	?
Cc1ccc2nc(Nc3cccc(C(F)(F)F)c3)c3nnnn3c2c1	nt	nt	nt	i	i	nt
Cc1cc(C)c(CSc2ncc(-c3ccc([N+](=O)[O-])cc3)[nH]2)c(C)c1	?	i	26µM	i	?	?
COc1cc(NC(=O)Cn2cc(S(=O)(=O)N3CCC(C)CC3)c3ccccc3c2=O)cc(OC)c1OC	i	?	nt	i	?	nt
COc1cc(CNC(=O)c2ccc3c(c2)c(C)c(C)n3Cc2cccc(C)c2)cc(OC)c1OC	nt	nt	nt	i	i	nt
O=C(c1ccccc1)c1ccc(Oc2ccc([N+](=O)[O-])cc2[N+](=O)[O-])cc1	i	i	11.6µM	i	i	14.6µM
COc1ccc(C)cc1NC(=O)C1CCCN1C(=O)OCc1ccccc1 (configuration not stated)	i	i	i	i	i	i
CSc1nn(Cc2ccc(Br)cc2)c(N(C(C)=O)C(C)=O)c1S(=O)(=O)c1ccccc1	?	nt	nt	11.2µM	?	nt
Cc1ccc(N2CCN(C(=O)c3c(C)oc4ncnc(N5CCCCC5)c34)CC2)c(C)c1	?	?	nt	i	?	nt
O=C(NCCc1ccc(Cl)cc1)c1ccc(CS(=O)(=O)Cc2ccc(Cl)cc2)o1	nt	nt	nt	i	i	nt
Cc1nc(Nc2n[nH]c3c2CN(C(=O)N[C@H](CN(C)C)c2ccccc2)C3(C)C)c2sccc2n1	17.2µM	nt	nt	nt	nt	nt
COCCSc1nc2c([nH]c3ccccc32)c(=O)n1-c1ccc(OC)c(OC)c1	i	i	nt	i	i	nt
C(=C\c1ccnc2ccccc12)/c1cccs1	nt	nt	nt	i	?	nt
COc1cc(OC)cc(C(=O)N/N=C(\C)CC(=O)Nc2ccccn2)c1	i	i	3.3µM	i	i	2.6µM
COc1ccc(NC(=O)Cn2ncc(Cl)c(Cl)c2=O)cc1S(=O)(=O)N1CCOCC1	?	?	21µM	i	?	i
Cc1cc(OCc2nc(N)nc(N)c2-c2ccc(Cl)c(Cl)c2)ccc1[N+](=O)[O-]	?	i	0.82µM	i	?	?
CCCCN(C)c1c(C)nc2ccc(C(=O)Nc3cc(-c4ccccc4)ccc3OC)cn12	?	?	?	12.6µM	?	?
CC(C)NC(=S)NNc1ncnc2sc3c(c12)CC(C)(C)OC3	i	i	i	i	i	i
Cc1cc(C)c(NC(=O)CN2C(=O)CCSc3ccc(S(=O)(=O)N4CCCC4)cc32)c(C)c1	nt	nt	nt	i	i	nt
C[C@@H](O)[C@H](N)C(=O)O	i	i	nt	nt	nt	nt
COc1cccc(/C=N/Nc2cc(-n3nc(C)cc3-c3ccccc3)ncn2)c1O	?	?	?	i	?	?
SMILES	ATXN2 expr inh	ATXN viability	HT1080 IDH1KD tx	HepG2 viability	TGFb inhibitor	HT1080-NT tox
Cc1ccc(Cl)cc1N1CCN(C(=O)C2CCCN(Cc3nc(-c4cccc(Cl)c4)oc3C)C2)CC1 (configuration not stated)	?	?	nt	i	i	nt
CCOC(=O)c1nnc(-c2ccc(C)cc2)nc1Oc1ccc(Cl)cc1Cl	i	i	i	i	?	i
CN1CCN(Cc2nc3ccccc3c(=O)n2Cc2nc(-c3ccccc3F)cs2)CC1	i	i	i	i	i	i
COc1cc(Cl)c(NC(=O)CCS(=O)(=O)c2ccc3c(c2)NC(=O)CO3)c(OC)c1	i	i	nt	i	i	nt
CCOC(=O)CCCc1ccc(/C(C)=N/NC(=S)NC)cc1	nt	?	i	i	i	i
Cc1ccccc1C(=O)/C(C#N)=N/Nc1c(C)n(C)n(-c2ccccc2)c1=O	7.08µM	?	?	i	?	i
Cn1c(=O)[nH]c(=O)c2c1nc(CN1CCN(c3cccc(Cl)c3)CC1)n2CCCc1ccccc1	i	i	i	i	?	i
CCc1ccc(-n2c(=O)c3cccnc3n2CC(=O)Nc2ccccc2C(F)(F)F)cc1	nt	nt	nt	11µM	?	nt
CCOc1ccc(CC(=O)NCCc2sc3nc(-c4ccc(F)cc4)nn3c2C)cc1	nt	nt	nt	i	?	nt
COc1cc(OC)c(-c2cc(C(=O)NCc3ccc(F)cc3)c3c(-c4ccccc4)[nH]nc3n2)cc1OC	?	nt	nt	11µM	?	nt
O=C(COCc1cc(-c2ccc3c(c2)OCO3)on1)Nc1cccnc1	i	i	5.8µM	i	i	6.5µM
O=C(/C=C/c1ccccc1)Nc1ccc(Cl)cn1	i	i	4.6µM	i	i	?
O=C1C2C3C=CC(C3)C2C(=O)N1/N=C/c1cn(Cc2ccc(F)cc2)c2ccccc12 (configuration not stated)	?	i	?	0.891µM	?	i
CCN(CC)CCCCNc1ncc2cc(-c3cc(OC)cc(OC)c3)c(NC(=O)NC(C)(C)C)nc2n1	?	8.9µM	9.2µM	14µM	?	16µM
COc1ccc(-n2c(=O)c3c4c(sc3n(Cc3ccc(C)cc3C)c2=O)CCC4)c(OC)c1	i	i	nt	5.62µM	i	nt
O=C1C=CCC(/C=C/c2ccccc2)O1 (configuration not stated)	5µM	?	?	13µM	?	?
O=[N+]([O-])c1ccc(O/N=[N+](\[O-])N2CCCC2)c([N+](=O)[O-])c1	nt	nt	nt	i	?	nt
O=C(CNC(=O)c1ccccc1Cl)N/N=C/c1ccc2c(c1)OCO2	i	?	?	i	i	i
O=C(NCCCSc1ccccc1)c1cc(Br)ccc1O	i	?	18.4µM	i	?	?
C#Cc1ccc(NC(=O)C2(C)CCN2C(=O)Cc2ccc(C(C)(C)C)cc2)cc1 (configuration not stated)	i	?	10µM	i	i	?
CC(C)(C)c1cc(NCc2ccccn2)n2ncc(-c3ccc(Cl)cc3)c2n1	nt	i	i	i	i	i
COc1ccc(C(=O)/C=C/Sc2nc3ccccc3o2)cc1	?	nt	3.3µM	18µM	10µM	?
